Laboratory results as given in PubChem BioAssay AID1159580 (chemical genetic matrix, 2015).
Screen size: about 5,500 compounds; about 2,000 (36%) were called active. Inconclusive results (about 18%) are left out. The list shows a part of the results. Unmarked numbers belong to inactive results. No stated cut-off is given here; in the data, active means normalized growth mostly below about 0.91 (no sharp cut-off); inconclusive means no clear call, values can overlap the other calls; inactive means mostly above about 0.92.

Experiment: chemical genetic growth profiling, strain panel (AID 1159580);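 further: tested at 20 µM; growth read once vehicle control cultures reached saturation at 30 °C; 1 = growth at the plate median or of vehicle wells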
Details: growth OD

CC1(C)C(C(Cl)Cl)C2(Cl)C(Cl)C(Cl)C1(Cl)C2(Cl)Cl (centres undefined)
normalized growth (S. cerevisiae deletion strains, locus YJR043C, strain POL32, stronger effect = lower value): 0.978 | normalized growth (S. cerevisiae deletion strains, locus YJR075W, strain HOC1, stronger effect = lower value): 0.985 | normalized growth (S. cerevisiae deletion strains, locus YKL009W, strain mrt4, stronger effect = lower value): 0.965 | normalized growth (S. cerevisiae deletion strains, locus YKL068W, stronger effect = lower value): 0.983 | normalized growth (S. cerevisiae deletion strains, locus YKL085W, strain MDH1 (second series), stronger effect = lower value): 0.973 | normalized growth (S. cerevisiae deletion strains, locus YKL085W, strain MDH1, stronger effect = lower value): 0.973 | normalized growth (S. cerevisiae deletion strains, locus YKL160W, strain elf1, stronger effect = lower value): 0.969 | normalized growth (S. cerevisiae deletion strains, locus YKL190W, strain CNB1, stronger effect = lower value): 0.997 | normalized growth (S. cerevisiae deletion strains, locus YKR001C, strain vps1, stronger effect = lower value): 0.964 | normalized growth (S. cerevisiae deletion strains, locus YKR026C, strain gcn3, stronger effect = lower value): 0.989 | normalized growth (S. cerevisiae deletion strains, locus YKR091W, strain srl3, stronger effect = lower value): 0.985 | normalized growth (S. cerevisiae deletion strains, locus YLL001W, strain dnm1, stronger effect = lower value): 0.994 | normalized growth (S. cerevisiae deletion strains, locus YLL026W, stronger effect = lower value): 0.981 | normalized growth (S. cerevisiae deletion strains, locus YLL041C, strain sdh2, stronger effect = lower value): 0.989 | normalized growth (S. cerevisiae deletion strains, locus YLR027C, strain aat2, stronger effect = lower value): 0.97 | normalized growth (S. cerevisiae deletion strains, locus YLR039C, strain RIC1, stronger effect = lower value): 0.883 | normalized growth (S. cerevisiae deletion strains, locus YLR058C, strain SHM2, stronger effect = lower value): 0.983 | normalized growth (S. cerevisiae deletion strains, locus YLR102C, strain apc9, stronger effect = lower value): 0.979 | normalized growth (S. cerevisiae deletion strains, locus YLR221C, strain rsa3, stronger effect = lower value): 0.961 | normalized growth (S. cerevisiae deletion strains, locus YLR258W, strain gsy2, stronger effect = lower value): 0.975 | normalized growth (S. cerevisiae deletion strains, locus YLR262C, strain YPT6 (second series), stronger effect = lower value): 0.817 (active) | normalized growth (S. cerevisiae deletion strains, locus YLR262C, strain YPT6, stronger effect = lower value): 0.884 | normalized growth (S. cerevisiae deletion strains, locus YLR268W, strain sec22, stronger effect = lower value): 0.97 | normalized growth (S. cerevisiae deletion strains, locus YLR320W, strain mms22, stronger effect = lower value): 0.878 | normalized growth (S. cerevisiae deletion strains, locus YLR330W, strain CHS5, stronger effect = lower value): 0.991 | normalized growth (S. cerevisiae deletion strains, locus YLR342W, strain FKS1 (second series), stronger effect = lower value): 0.913 | normalized growth (S. cerevisiae deletion strains, locus YLR342W, strain FKS1, stronger effect = lower value): 0.964 | normalized growth (S. cerevisiae deletion strains, locus YLR357W, strain rsc2, stronger effect = lower value): 0.993 | normalized growth (S. cerevisiae deletion strains, locus YLR370C, strain arc18, stronger effect = lower value): 0.991 | normalized growth (S. cerevisiae deletion strains, locus YLR371W, strain rom2, stronger effect = lower value): 0.968 | normalized growth (S. cerevisiae deletion strains, locus YLR384C, strain iki3, stronger effect = lower value): 0.974 | normalized growth (S. cerevisiae deletion strains, locus YLR418C, strain cdc73, stronger effect = lower value): 0.879 | normalized growth (S. cerevisiae deletion strains, locus YML016C, strain PPZ1, stronger effect = lower value): 0.986 | normalized growth (S. cerevisiae deletion strains, locus YML032C, strain rad52, stronger effect = lower value): 0.956 | normalized growth (S. cerevisiae deletion strains, locus YML120C, strain ndi1, stronger effect = lower value): 0.983 | normalized growth (S. cerevisiae deletion strains, locus YML124C, strain tub3, stronger effect = lower value): 0.976 | normalized growth (S. cerevisiae deletion strains, locus YMR058W, strain fet3, stronger effect = lower value): 0.991 | normalized growth (S. cerevisiae deletion strains, locus YMR078C, strain ctf18, stronger effect = lower value): 0.953 | normalized growth (S. cerevisiae deletion strains, locus YMR125W, strain sto1, stronger effect = lower value): 0.995 | normalized growth (S. cerevisiae deletion strains, locus YMR129W, stronger effect = lower value): 0.972 | normalized growth (S. cerevisiae deletion strains, locus YMR205C, strain PFK2, stronger effect = lower value): 0.883 | normalized growth (S. cerevisiae deletion strains, locus YMR223W, strain ubp8, stronger effect = lower value): 0.963 | normalized growth (S. cerevisiae deletion strains, locus YMR231W, strain pep5, stronger effect = lower value): 0.977 | normalized growth (S. cerevisiae deletion strains, locus YMR263W, strain SAP30, stronger effect = lower value): 0.988 | normalized growth (S. cerevisiae deletion strains, locus YMR307W, strain GAS1, stronger effect = lower value): 0.967 | normalized growth (S. cerevisiae deletion strains, locus YNL067W, strain RPL9B, stronger effect = lower value): 0.993 | normalized growth (S. cerevisiae deletion strains, locus YNL071W, strain lat1, stronger effect = lower value): 0.834 (active) | normalized growth (S. cerevisiae deletion strains, locus YNL128W, strain TEP1, stronger effect = lower value): 0.992 | normalized growth (S. cerevisiae deletion strains, locus YNL153C, strain GIM3, stronger effect = lower value): 0.988 | normalized growth (S. cerevisiae deletion strains, locus YNL209W, strain ssb2, stronger effect = lower value): 0.979 | normalized growth (S. cerevisiae deletion strains, locus YNL233W, strain BNI4, stronger effect = lower value): 0.999 | normalized growth (S. cerevisiae deletion strains, locus YNL248C, strain rpa49, stronger effect = lower value): 0.99 | normalized growth (S. cerevisiae deletion strains, locus YNL250W, strain rad50, stronger effect = lower value): 0.95 | normalized growth (S. cerevisiae deletion strains, locus YNL271C, strain bni1, stronger effect = lower value): 0.975 | normalized growth (S. cerevisiae deletion strains, locus YNL298W, strain CLA4, stronger effect = lower value): 0.958 | normalized growth (S. cerevisiae deletion strains, locus YNL307C, strain MCK1, stronger effect = lower value): 0.778 (active) | normalized growth (S. cerevisiae deletion strains, locus YNL322C, strain KRE1 (second series), stronger effect = lower value): 0.979 | normalized growth (S. cerevisiae deletion strains, locus YNL322C, strain KRE1, stronger effect = lower value): 0.987 | normalized growth (S. cerevisiae deletion strains, locus YNR049C, strain mso1, stronger effect = lower value): 0.985 | normalized growth (S. cerevisiae deletion strains, locus YNR052C, strain pop2, stronger effect = lower value): 0.963 | normalized growth (S. cerevisiae deletion strains, locus YOL006C, strain TOP1, stronger effect = lower value): 0.926 | normalized growth (S. cerevisiae deletion strains, locus YOL012C, strain htz1): 1.18 | normalized growth (S. cerevisiae deletion strains, locus YOL147C, strain pex11, stronger effect = lower value): 0.973 | normalized growth (S. cerevisiae deletion strains, locus YOR001W, strain rrp6, stronger effect = lower value): 0.995 | normalized growth (S. cerevisiae deletion strains, locus YOR061W, strain CKA2, stronger effect = lower value): 0.992 | normalized growth (S. cerevisiae deletion strains, locus YOR069W, strain VPS5, stronger effect = lower value): 0.985 | normalized growth (S. cerevisiae deletion strains, locus YOR070C, strain gyp1, stronger effect = lower value): 0.991 | normalized growth (S. cerevisiae deletion strains, locus YOR080W, strain dia2, stronger effect = lower value): 0.974 | normalized growth (S. cerevisiae deletion strains, locus YOR083W, strain WHI5, stronger effect = lower value): 0.982 | normalized growth (S. cerevisiae deletion strains, locus YOR106W, strain vam3, stronger effect = lower value): 0.95 | normalized growth (S. cerevisiae deletion strains, locus YOR136W, strain idh2, stronger effect = lower value): 0.978 | normalized growth (S. cerevisiae deletion strains, locus YOR144C, strain elg1, stronger effect = lower value): 0.967 | normalized growth (S. cerevisiae deletion strains, locus YOR184W, strain ser1, stronger effect = lower value): 0.879 | normalized growth (S. cerevisiae deletion strains, locus YOR265W, strain rbl2, stronger effect = lower value): 0.98 | normalized growth (S. cerevisiae deletion strains, locus YOR270C, strain vph1, stronger effect = lower value): 0.922 | normalized growth (S. cerevisiae deletion strains, locus YOR290C, strain snf2, stronger effect = lower value): 0.977 | normalized growth (S. cerevisiae deletion strains, locus YOR316C, strain cot1, stronger effect = lower value): 0.973 | normalized growth (S. cerevisiae deletion strains, locus YPL051W, strain arl3, stronger effect = lower value): 0.937 | normalized growth (S. cerevisiae deletion strains, locus YPL055C, strain LGE1, stronger effect = lower value): 0.981 | normalized growth (S. cerevisiae deletion strains, locus YPL078C, strain atp4, stronger effect = lower value): 0.988 | normalized growth (S. cerevisiae deletion strains, locus YPL106C, strain sse1, stronger effect = lower value): 0.984 | normalized growth (S. cerevisiae deletion strains, locus YPL240C, strain hsp82, stronger effect = lower value): 0.982 | normalized growth (S. cerevisiae deletion strains, locus YPL241C, strain CIN2, stronger effect = lower value): 0.988 | normalized growth (S. cerevisiae deletion strains, locus YPR119W, strain clb2, stronger effect = lower value): 0.973 | normalized growth (S. cerevisiae deletion strains, locus YPR141C, strain kar3, stronger effect = lower value): 0.963 | normalized growth (S. cerevisiae deletion strains, locus YPR163C, strain tif3, stronger effect = lower value): 0.946 | normalized growth (S. cerevisiae deletion strains, locus YPR167C, strain met16, stronger effect = lower value): 0.978 | normalized growth (S. cerevisiae deletion strains, strain wtn01, stronger effect = lower value): 0.966 | normalized growth (S. cerevisiae strains, strain wild type, stronger effect = lower value): 0.986
